Data as given in the supplement of paper PMC10127200.
Counter-ions that a name gives are not always drawn.

How the values were obtained:
Test in all cases: Euclidean distance of Cell Painting phenotypic profile (signed KS, 77 features) to DMSO centroid (dimensionless distance); 5 or 10 uM (library dependent); higher = stronger phenotypic change vs DMSO (phenoactivity)
Conditions in all cases: 48 h
786-O = system: 786-O
How it was run: (§1)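 Five cancer lines, together with a healthy fibroblast line, received library compounds for 48 h at a library-dependent 10 or 5 uM and 0.1% DMSO final. Harmony then derived 77 features from confocal 20X images (9 fields/well) of the stained cells, scoring each as a signed Kolmogorov-Smirnov statistic against same-plate vehicle wells. After plate-position correction, correlation weighting and replicate averaging at the top dose, phenoactivity was taken as each profile's Euclidean distance to the median vehicle profile.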

A549 = system: A549
How it was run: as §1

DU145 = system: DU145
How it was run: as §1

FB = system: FB
How it was run: as §1

HEPG2 = system: HEPG2
How it was run: as §1

OVCAR4 = system: OVCAR4
How it was run: as §1

SMILES | Euclidean distance (786-O) | Euclidean distance (A549) | Euclidean distance (DU145) | Euclidean distance (FB) | Euclidean distance (HEPG2) | Euclidean distance (OVCAR4)
Cc1ncc(-c2ccnc(Nc3ccc(S(C)(=O)=O)cc3)n2)n1C(C)C | 2.6 | 3.78 | 3.05 | 3.19 | 3.09 | 3.43
COc1cc(NC(C)CCCN)c2ncccc2c1 (stereo not drawn) [Primaquine Diphosphate] | 0.845 | 2.02 | 1.16 | 2.24 | 2.3 | 1.51
CNC(=O)c1ccc(C)c(-n2c(C)cc(OCc3ccc(F)cc3F)c(Br)c2=O)c1 | 1.33 | 1.29 | 0.844 | 1.55 | 1.94 | 1.07
O=C(O)CCNC(=O)c1ccccc1 [Betamipron] | 0.807 | 1.17 | 1.01 | 0.869 | 0.988 | 1.34
CN(CCN1CCC(OC(=O)Nc2ccccc2-c2ccccc2)CC1)C(=O)c1ccc(CN2CCC(C(N)=O)CC2)cc1 [Revefenacin] | 1.01 | 1.27 | 1.01 | 1.33 | 1.25 | 1.44
CN(C)CC(=O)Nc1ccc2[nH]c(=O)c3ccccc3c2c1 | 1.25 | 1.08 | 0.921 | 1.3 | 1.34 | 1.07
C[C@](N)(Cc1ccc(O)c(O)c1)C(=O)O [Methyldopa] | 1.49 | 0.734 | 1.09 | 0.909 | 0.55 | 0.729
C[C@H]1O[C@H](O[C@H]2[C@H](O)[C@@H](O)[C@@H](O[C@H]3[C@H](O)[C@@H](O)C(O)O[C@@H]3CO)O[C@@H]2CO)[C@H](O)[C@@H](O)[C@@H]1N[C@H]1C=C(CO)[C@@H](O)[C@H](O)[C@H]1O (stereo partly drawn) [Acarbose] | 1.5 | 1.91 | 1.47 | 1.59 | 0.847 | 1.46
CCC(C(=O)O)c1ccc(N2Cc3ccccc3C2=O)cc1 (stereo not drawn) [Indobufen] | 0.947 | 0.717 | 1.19 | 1.01 | 0.618 | 1.31
COc1cc(OC)c(/C=C/S(=O)(=O)Cc2ccc(OC)c(NCC(=O)O)c2)c(OC)c1 | 2.84 | 2.83 | 4.64 | 3.03 | 3.6 | 2.72
CCCOc1ccc2c(c1)CC[C@@H]1[C@@H]2CC[C@]2(C)[C@@H](OC)CC[C@@H]12 [Promestriene] | 1.13 | 0.797 | 0.94 | 1.24 | 0.764 | 1.01
CN(C)CCOC(c1ccccc1)c1ccccc1.Cn1c(=O)c2[nH]c(Cl)nc2n(C)c1=O [Dimenhydrinate] | 0.947 | 1 | 1.72 | 1.28 | 0.581 | 0.863
COc1ccc(C[C@@H]2c3cc(OC)c(OC)cc3CC[N@+]2(C)CCC(=O)OCCCCCOC(=O)CC[N@@+]2(C)CCc3cc(OC)c(OC)cc3[C@H]2Cc2ccc(OC)c(OC)c2)cc1OC [Cisatracurium Besylate] | 1.42 | 0.822 | 0.815 | 1.11 | 1.11 | 1.35
O=C1[C@H](CC[C@H](O)c2ccc(F)cc2)[C@@H](c2ccc(O)cc2)N1c1ccc(F)cc1 [Ezetimibe] | 1.74 | 1 | 3.08 | 1.36 | 2.26 | 1.34
CC(=O)Nc1ccccc1 [Acetanilide] | 0.827 | 0.504 | 0.799 | 0.893 | 0.768 | 1.34
N#C[C@@H]1CCCN1C(=O)CNC12CC3CC(CC(O)(C3)C1)C2 [Vildagliptin (LAF-237)] | 1.09 | 1.02 | 1.43 | 0.918 | 0.836 | 1.21
O=C1OC(c2ccc(O)cc2)(c2ccc(O)cc2)c2ccccc21 [Phenolphthalein] | 1.6 | 0.655 | 1.35 | 0.979 | 0.6 | 1.49
COc1ccccc1OCC(O)CO (stereo not drawn) [Guaifenesin] | 1.05 | 0.957 | 1.4 | 1.24 | 1.99 | 1.31
Nc1ncccc1-c1nc2ccc(-c3ccccc3)nc2n1-c1ccc(C2(N)CCC2)cc1 [Miransertib (ARQ 092) HCl] | 4.75 | 4.1 | 2.87 | 4.17 | 4.52 | 3.46
OCc1cc(C(O)CNCCCCCCOCCCCc2ccccc2)ccc1O (stereo not drawn) [Salmeterol] | 1.56 | 1.95 | 1.51 | 1.75 | 2.13 | 1.77
Cn1cncc1[C@@](N)(c1ccc(Cl)cc1)c1ccc2c(c1)c(-c1cccc(Cl)c1)cc(=O)n2C [Tipifarnib] | 2.23 | 2.94 | 2.5 | 2.31 | 1.91 | 2.15
C=C[C@@]1(C)CC(=O)[C@]2(O)[C@@]3(C)[C@@H](O)CCC(C)(C)[C@@H]3[C@H](O)[C@H](OC(C)=O)[C@@]2(C)O1 [Forskolin] | 1.79 | 1.04 | 1.39 | 1.18 | 1.34 | 1.23
C/C=C\c1ccc(OC)cc1 [cis-Anethole] | 0.571 | 0.784 | 0.864 | 0.765 | 0.671 | 1.2
